Results on 16 compounds are retold here after PubChem BioAssay (EPA / NIEHS).

SMILES strings stand for the structures. Several values for one entry are separate records, joined by “and”; a condition that tells them apart may be missing. Identical values can stand only once. Activity calls are given as the source filed them. The calls were made as follows, unless noted: active = hit-call score of the fitted dose curve at least 0.9, where 1 is the maximum; inactive = score below 0.9.

Read-out in assay [1]: Macrophage colony-stimulating factor (MCSF), CSF1 (gene 1435)
The experiment in a line: BSK_IMphg_MCSF: BioMAP Diversity Plus: IMphg Assay for Macrophage colony-stimulating factor (MCSF) Biomarker Activity (AID 2284293). The following applies: primary human endothelial cells with macrophages. An outline of the steps:
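M-CSF was measured by ELISA in human venular endothelial cell/macrophage co-cultures dosed for 24 hours. Sulforhodamine B staining of parallel cultures assessed cytotoxicity; data fitted against DMSO baseline.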

Read-out in assay [2]: Interleukin-10 (IL10), IL10 (gene 3586)
The experiment in a line: BSK_IMphg_IL10: BioMAP Diversity Plus: IMphg Assay for Interleukin-10 (IL10) Biomarker Activity (AID 2284294). The following applies: primary human endothelial cells with macrophages. In short, it runs like this: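 IL-10 read by ELISA after 24 h chemical exposure of primary human venular endothelial cell/macrophage cocultures, with DMSO as baseline. Parallel SRB staining (560 nm) gauged overt cytotoxicity.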

Assay [3] is described as follows: BSK_IMphg_SRB.Mphg: Macrophage Viability Assessment in the BioMAP Diversity Plus: IMphg Assay (AID 2284295). The following applies: primary human endothelial cells with macrophages. In short, it runs like this:
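Cytotoxicity read-out: parallel cultures fixed with 10% TCA, stained with 0.1% sulforhodamine B, read at 560 nm. System combines venular endothelium and macrophages; sampled 24 h post-dosing, fitted positively relative to DMSO control.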

Read-out in assay [4]: Thrombomodulin, THBD (gene 7056)
The experiment in a line: BSK_LPS_Thrombomodulin: BioMAP Diversity Plus: LPS Assay for Thrombomodulin Biomarker Activity (AID 2284296). The following applies: primary human HUVEC with PBMC. An outline of the steps: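 Thrombomodulin on the surface of LPS-activated endothelial/PBMC co-cultures was quantified by ELISA at 24 hours post-dosing, with DMSO as baseline. Parallel SRB total-protein staining flagged overt cytotoxicity.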

Read-out in the next assay: CD69, CD69 (gene 969)
Description: BSK_LPS_CD69: BioMAP Diversity Plus: LPS Assay for CD69 Biomarker Activity (AID 2284303). The following applies: primary human HUVEC with PBMC. An outline of the steps:
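CD69 surface levels were read by ELISA after 24 h chemical treatment of an LPS-stimulated HUVEC plus PBMC co-culture; positive-direction fit against DMSO vehicle.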

Assay [5] can be described thus: Tanguay_ZF_120hpf_MO24: Oregon State University Tanguay Lab 24 Hour Post-fertilization zebrafish Assay for Mortality (AID 2284389). In short, it runs like this:
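Embryo death at 24 hpf was recorded as present or absent in Tropical 5D zebrafish, dechorionated at 4 hpf and dosed statically from 6 hpf (28C, 0.64% DMSO); 5 uM trimethyltin chloride served as positive control.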

Assay [6] in a line: Tanguay_ZF_120hpf_CRAN: Oregon State University Tanguay Lab 120 Hour Post-fertilization zebrafish Assay for Craniofacial Malformation (AID 2284397). In short, it runs like this: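 Scoring of craniofacial malformation as a binary endpoint was done at 120 hpf by brightfield microscopy and was not done in dead embryos. Exposure was static, starting at 6 hpf, in dechorionated wild-type embryos held singly at 28C with 0.64% DMSO final.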

The nature of assay [7]: Tanguay_ZF_120hpf_MORT: Oregon State University Tanguay Lab 120 Hour Post-fertilization zebrafish Assay for Mortality (AID 2284399). An outline of the steps:
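Mortality, recorded present/absent via brightfield imaging at 24 and 120 hpf, in 5D zebrafish embryos exposed statically from 6 hpf after pronase chorion removal. Exposure at 28C, 0.64% DMSO vehicle, DMSO baseline.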

A short description of assay [8]: Tanguay_ZF_120hpf_EDEM: Oregon State University Tanguay Lab 120 Hour Post-fertilization zebrafish Assay for Edema Malformation (AID 2284400). In short, it runs like this:
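Edema recorded as a binary endpoint under brightfield at 120 hpf, excluding embryos that died. Exposure was static, sealed, 28C, from 6 hpf in dechorionated wild-type larvae, final DMSO 0.64%, DMSO as baseline.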

Assay [9] in a line: Tanguay_ZF_120hpf_TCHR: Oregon State University Tanguay Lab 120 Hour Post-fertilization zebrafish Assay for Touch Responsive (AID 2284403). In short, it runs like this:
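Binary touch-response calls are made at 120 hpf in 5D wild-type zebrafish larvae. These larvae were dechorionated with pronase and exposed singly from 6 hpf in sealed, dark plates at 28 °C with 0.64% DMSO final; dead embryos are excluded.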

The nature of assay [10]: Tanguay_ZF_120hpf_ANY: Oregon State University Tanguay Lab 120 Hour Post-fertilization zebrafish Assay for Any Mortality and Malformation (AID 2284404). An outline of the steps:
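Dechorionated Tropical 5D wild-type embryos, one per well from 6 hpf, static exposure in sealed, dark plates at 28C until 120 hpf, 0.64% DMSO final. Brightfield scoring of mortality and malformations as binary presence/absence, pooling 13 morphology endpoints.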

A short description of assay [11]: CCTE_Deisenroth_5AR_NBTE_donor: CCTE's 5alpha-reductase NanoBRET Target Engagement Assay […], Deisenroth Lab (AID 2284319). The following applies: actives raise or lower the signal. In short, it runs like this: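 HEK293T cells were reverse transfected with an SRD5A2-NanoLuc vector for 20 h, exposed to test chemical (8 points, 10 nM - 29.9 uM) for 3 h, then testosterone tracer for 2 h more. Donor luminescence (460 nm) was read; bidirectional fit versus DMSO.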
(In general: BRET reads energy transfer from a luciferase to a nearby fluorophore.)

Assay [12] in a line: CCTE_Deisenroth_5AR_NBTE_acceptor: CCTE's 5alpha-reductase NanoBRET Target Engagement Assay - Autofluorescence Screen, Deisenroth Lab (AID 2284321).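 Also: compound fluorescence in the acceptor channel under 460 nm excitation flags autofluorescence artifacts.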 The following applies: actives raise or lower the signal. In short, it runs like this:
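Chemicals diluted to a nominal 100 uM in DMSO were scanned at 460 nm excitation. Samples were read in three independent runs (n=3). Gain or loss of acceptor signal was fitted relative to DMSO.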

The subject of a further assay is SRD5A2 (gene 6716). The experiment in a line: CCTE_Deisenroth_5AR_NBTE_ratio: CCTE's 5alpha-reductase NanoBRET Target Engagement Assay - Ratio, Deisenroth Lab (AID 2284322). The following applies: actives raise or lower the signal. In short, it runs like this:
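HEK293T cells transiently expressing an SRD5A2-NanoLuc fusion (20 h post-transfection) were exposed to test chemical (10 nM - 29.9 uM, 8 points) for 3 h, then testosterone tracer for a further 2 h. Acceptor/donor BRET ratio was fitted bidirectionally against DMSO baseline.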

Another assay has as its system SERPINA7 (gene 6906). The experiment in a line: CCTE_GLTED_hTBG: CCTE's human Thyroxine-binding Globulin (TBG) Inhibition Assay, Great Lakes Toxicology and Ecology Division (GLTED) Lab (AID 2284343; active = hit-call score of the fitted dose curve at least 0.9, where 1 is the maximum;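 also: active chemicals lower fluorescence versus DMSO baseline by displacing probe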). In short, it runs like this: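 Human thyroxine-binding globulin was exposed to each chemical for 2 hours, during which the ANSA probe could be displaced. Fluorescence was then measured at 380/475 nm, and loss of signal was analysed relative to DMSO.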

For the next assay, the system named is TTR (gene 7276). Description: CCTE_GLTED_hTTR_0.5uM: CCTE's human Transthyretin (hTTR) Inhibition Assay, with 0.5uM TTR, Great Lakes Toxicology and Ecology Division (GLTED) Lab (AID 2284320). In short, it runs like this:
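Probe (ANSA) displacement from 0.5 uM human transthyretin was followed by fluorescence (ex 380, em 475) after a 2 h incubation with chemical. Activity was scored as signal loss and fitted positively relative to DMSO.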

For the next assay, the system named is IYD (gene 389434). Description: CCTE_GLTED_hIYD: CCTE's human Iodotyrosine Deiodinase (xIYD) Inhibition Assay, Great Lakes Toxicology and Ecology Division (GLTED) Lab (AID 2284317; active = hit-call score of the fitted dose curve at least 0.9, where 1 is the maximum;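 also: cell-free human IYD enzyme made in baculovirus insect cells; iodide freed from monoiodotyrosine measured by cerium arsenite color change at 420 nm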). In short, it runs like this: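 Deiodination of MIT by insect-cell-produced human IYD is measured after a 3 h incubation with test chemical. Free iodide passes through a Dowex column and accelerates Sandell-Kolthoff Ce4+ reduction, read at 420 nm; run in triplicate.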

For orientation: AC50 means the midpoint of the concentration-response curve, whichever way the signal moves.

Turning to `CN(C(=O)C(F)(F)C(F)(F)C(F)(F)F)[Si](C)(C)C`, the outcome in assay [1] is “inactive”; in [2], “inactive”; in [3], “inactive”; in [4], “inactive”; in the assay with CD69, CD69 (gene 969), “inactive”; in [5] it was “inactive”. Besides, the compound was classed as inactive in assay [6], in assay [7], in [8], in assay [9] and in [10].

Consider `C[Si](Cl)(Cl)CCC(F)(F)C(F)(F)C(F)(F)C(F)(F)C(F)(F)C(F)(F)F`, for which the outcome is “inactive” in assay [1]; “inactive” in [2]; “inactive” in assay [3]; “inactive” in assay [4]; “inactive” with CD69, CD69 (gene 969); “inactive” in assay [5]. Also, the call in [6], in assay [7], in [8], in [9] and in [10] was inactive.

On to `CCN=C1C=CC(=C(c2ccc(N(CC)CC)cc2)c2ccc(N(CC)CC)cc2)c2ccccc21`, for which the outcome in [4] was inactive. For the same compound, the AC50 was 1.16 µM (active) and 1.01 µM (active) in the assay with CD69, CD69 (gene 969); 6.95 µM (active) in assay [11]; 2.24 µM (active) in assay [12]; 0.166 µM (active) with SRD5A2 (gene 6716); 4.51 µM (active) in the assay with SERPINA7 (gene 6906).

In the case of `FC(F)(F)C(F)(F)C(F)(F)CC1CO1` (stereo not given), the outcome in assay [1] was “inactive”; in [2], “inactive”; in [3] it was “inactive”; in assay [4] it was “inactive”; with CD69, CD69 (gene 969), “inactive”; in assay [5] it was “inactive”. Besides, the compound was called inactive in [6], in assay [7], in assay [8], in assay [9] and in assay [10].

For `NC(=O)C(F)(F)C(F)(F)C(F)(F)C(F)F`, the outcome in assay [1] is “inactive”; in assay [2], “inactive”; in assay [3], “inactive”; in assay [4], “inactive”; with CD69, CD69 (gene 969), “inactive”; in [5], “inactive”. Further, the outcome in [6], in assay [7], in assay [8], in assay [9] and in [10] was inactive. Also, the AC50 with TTR (gene 7276) was 45.2 µM (active).

As for `CCCCCCCCCCCCCC[P+](CCCC)(CCCC)CCCC`, the results for the half-maximal activity concentration (AC50) (in the assay with IYD (gene 389434); in assay [11]; in the assay with SRD5A2 (gene 6716)) were 97.6 µM (active), 13.1 µM (active) and 22.9 µM (active), respectively.

On to `CCCCCCCCCCCCC[N+](C)(C)Cc1ccccc1`, for which the AC50 in the assay on IYD (gene 389434) is 70.8 µM (active); in assay [11], 18.2 µM (active); in [12] it was 17.2 µM (active); in the assay on SRD5A2 (gene 6716) it was 68.9 µM (active).

With `CO[Si](C)(CCC(F)(F)C(F)(F)C(F)(F)C(F)(F)C(F)(F)C(F)(F)F)OC`, the outcome in [1] was “inactive”; in assay [2], “inactive”; in assay [3] it was “inactive”; in assay [4], “inactive”; in the assay with CD69, CD69 (gene 969) it was “inactive”; in [5], “inactive”. The compound was called inactive in assay [6], in [7], in assay [8], in assay [9] and in [10].

As for `CCC(Cc1c(I)cc(I)c(N)c1I)C(=O)O` (stereo not given), the AC50 with SERPINA7 (gene 6906) is 43.1 µM (active).

On to `OC(O)C(F)(F)C(F)(F)F`, for which the outcome is “inactive” in [1]; “inactive” in assay [2]; “inactive” in assay [3]; “inactive” in [4]; “inactive” in the assay with CD69, CD69 (gene 969); “inactive” in assay [5]. The result in [6], in assay [7], in assay [8], in assay [9] and in assay [10] was inactive.

In the case of `OCC(O)CC(F)(F)C(F)(F)C(F)(F)C(F)(F)C(F)(F)C(F)(F)C(F)(F)C(F)(F)F` (stereo not given), the outcome in assay [1] is “inactive”; in assay [2] it was “inactive”; in assay [3], “inactive”; in assay [4], “inactive”; with CD69, CD69 (gene 969), “inactive”; in assay [5] it was “inactive”. Besides, the outcome in assay [7] and in [9] was inactive. Besides, the AC50 in [6] was 6.76 µM (active); in assay [8], 5.23 µM (active); in assay [10], 5.14 µM (active).

As to `CCc1cc(Cc2cc(CC)c(N)c(CC)c2)cc(CC)c1N`, the AC50 in the assay with SERPINA7 (gene 6906) is 8.5 µM (active).

In the case of `O=C(c1ccccc1)c1ccc(O)cc1O`, in the assay on SERPINA7 (gene 6906), the AC50 is 9.12 µM (active).

With `O=S(=O)(O)CCC(F)(F)C(F)(F)C(F)(F)C(F)(F)F`, the outcome is “inactive” in [1]; “inactive” in [2]; “inactive” in assay [3]; “inactive” in assay [4]; “inactive” in the assay with CD69, CD69 (gene 969); “inactive” in [5]. The compound was classed as inactive in assay [6], in assay [7], in assay [8], in assay [9] and in assay [10]. In the assay on TTR (gene 7276), the AC50 is 2.1 µM (active).

For `CC(C)Nc1ccc(NC(C)C)c2c1C(=O)c1ccccc1C2=O`, the outcome in assay [11] and in [12] was inactive. Also, the AC50 in the assay on SRD5A2 (gene 6716) was 3.06 µM (active).

In the case of `CCCCCCCC/C=C\CCCCCCCC(=O)OCC(O)CO` (stereo not given), the AC50 in the assay with IYD (gene 389434) is 68.1 µM (active).
